22 molecules from paper PMC12136788 can be followed below.

T1: UNK ZnF1-3 (human, UniProt Q9C0B0 31-174)
T1 sequence: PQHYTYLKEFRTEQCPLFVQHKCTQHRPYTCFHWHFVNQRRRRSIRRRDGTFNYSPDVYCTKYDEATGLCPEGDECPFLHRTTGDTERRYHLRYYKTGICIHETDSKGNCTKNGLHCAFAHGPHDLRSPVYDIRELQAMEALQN

B1: chr2:61719535:61719536:-_ENSG00000082898_ENST00000401558|hu_mus|FALSE|FALSE (ssRNA)
RNA: GGGAGUUCUACAGUCCGACGAUCGUUUACUACUGUCUUCAAAAAUUUCCAGUGUGCUCUCAAAAAUCUUGGGUAUUGACCUACUAUGUACAUGAUAUUCGAUGCAAUAAUAGCUUUAUUAUCUUUGCCUCUUUUCUGCUCACACAACAGAGGAUUGAGCAUCA
B2: chr2:48026839:48026840:+_ENSG00000116062_ENST00000540021|hu_hu|hu_hu_hu_mus_False|38_78 (ssRNA)
RNA: GGGAGUUCUACAGUCCGACGAUCAUAGUGAGCCACUAGCGUCCUAAAUCUGGAACAAUGGCGAUCAUCCGAAAACUGGCCGAUGAAAAACUUGCCCAGUGAAGUAUCCACAAAGCAAACACCAUACACACGAGUGUGACCAGACAACAGAGGAUUGAGCAUCA
B3: chr1:180251914:180251915:+_ENSMUSG00000026500_ENSMUST00000027781|mus_hu|FALSE|FALSE (ssRNA)
RNA: GGGAGUUCUACAGUCCGACGAUCAGAUCCUAAUGAACCAUACAAUAUUGAAUGCCGGGCGCAGGGAGUAUUUUCAACAUCUAAAAAUCCUAGGAGCUUAAGGGACUUCCAAUAUGAUAAAUGUAACGACGUACAAGAUGCCUUCAACAGAGGAUUGAGCAUCA
B4: 106713800_106713920_1116_CDS_ENSMUSG00000018363_ENSMUST00000103067|mouse|control|control (ssRNA)
RNA: GGGAGUUCUACAGUCCGACGAUCCCUGCUCAUGUAAUUUCUAUGUCGCUGGGACCUGACUCUUCUCUCUGCUAGUCUGGGGUCUGAAGAAUGUCCACACGUUGCACCAUUUGUUCCAGUAAUUGGAGUAUUCUCAUCCACAAACAACAGAGGAUUGAGCAUCA
B5: 173052199_173052319_2237_3pUTR_ENSMUSG00000038400_ENSMUST00000036248|mouse|control|control (ssRNA)
RNA: GGGAGUUCUACAGUCCGACGAUCCUGUAUCCACCUGGCACCAAAUUCGGGGACUGCUUUGGCUUUGGGGAUGCACCUUGCCCCCAAACACUGAACCUUCAUAGUUUUUGUGUUUUAAAGAGGAAGAAAAAAAAAAAAACUAAGCAACAGAGGAUUGAGCAUCA
B6: chr7:72441615:72441616:-_ENSMUSG00000030516_ENSMUST00000102592|mus_hu|FALSE|FALSE (ssRNA)
RNA: GGGAGUUCUACAGUCCGACGAUCAAAAUUUUCAAAUGCAUAGCCAGAAAGAACAGAAAACCACCACUGCCCCUUGUCAAAAAAAAAAAAAAAGAAAAGAAAAGAAAAGAAAAAAAUAUCCCCAAAUCACACCACUAUUUUCUUCAACAGAGGAUUGAGCAUCA
B7: chr17:56552419:56552420:-_ENSMUSG00000013236_ENSMUST00000086828|mus_mus|mus_mus_mus_hu_False|38_58 (ssRNA)
RNA: GGGAGUUCUACAGUCCGACGAUCAAAAAAUACACUAUUUAAAAAAAAUGAAAUGUCACGGGAUACAGUUACACUGACACUAUUAAAAGAAAGCUGGAAAAAAAAUGCAGCCCAGUGUCCCCAGGCUGCAGAGCGGGGAGGAGCCAACAGAGGAUUGAGCAUCA
B8: chr2:48035047:48035048:-_ENSG00000138081_ENST00000403359|hu_hu|motif|central (ssRNA)
RNA: GGGAGUUCUACAGUCCGACGAUCACAAAAUUGCAGCUUAUUUUCUUCACUUCUGUCCCUUCAAGUCUUUACACAGUAAUGCGGAAACACCCAGCUUUGAGAUCCUGAGUCAAUAUAUUGCCACUUUCUUUUUGGUAGCUUGAGCAACAGAGGAUUGAGCAUCA
B9: 14336767_14358337_2061_CDS_ENSG00000038382_ENST00000344204|human|control|control (ssRNA)
RNA: GGGAGUUCUACAGUCCGACGAUCAUACACGUCGUCCAGCAGCUCCUUCUGCAGCUCCUCCAGCCACGUCCACAGCUCUUUCACAUGGGUGUGAAAGGACACUGACAUGUCCAGUAGGAUCUUUCGCUGCUCAACACGCCGAACCAACAGAGGAUUGAGCAUCA
B10: chr10:7433921:7433922:+_ENSMUSG00000040021_ENSMUST00000165952|mus_mus|motif|central (ssRNA)
RNA: GGGAGUUCUACAGUCCGACGAUCGCUUUGUGUAUGUUAGGCAAGUGCUCUACCACUGAGCCAUAUCCUUAGCCCCGGGAAAAUGUACUUUCUUAGUGAGUACAUACACGUAAAUUAAAAAAAAAAAUUACAAACUGAAAAUAACAACAGAGGAUUGAGCAUCA
B11: chr10:7433921:7433922:+_ENSMUSG00000040021_ENSMUST00000165952|mus_mus|FALSE|FALSE (ssRNA)
RNA: B10 RNA with G76U, G77A
B12: chr7:117185563:117185564:+_ENSMUSG00000066232_ENSMUST00000084731|mus_mus|FALSE|FALSE (ssRNA)
RNA: GGGAGUUCUACAGUCCGACGAUCGGGCUUCAGGUUCUUCCACGUAAGUGCAUGGGAAACUCCUUGAUUAAUAUAAUUUAAUGUCUGCUGUAAAACUCGAGGCGCCAUAUAUUGUUUUUCCUUGUACUGAUAUAACACUUUCAACAACAGAGGAUUGAGCAUCA
B13: chr2:71272186:71272187:+_ENSMUSG00000027018_ENSMUST00000028408|mus_mus|FALSE|FALSE (ssRNA)
RNA: GGGAGUUCUACAGUCCGACGAUCCUGUGCCUGUAUUGCCAUAUCUUCACUGAAUCCUUGCAGUAAUCUUUCCCGGGAGAAACUGGGCAAAAAUUGACAAAACUUCACAAGCACAAAGUCUCUUAGUUUCAAAUAGCUUCUGGACAACAGAGGAUUGAGCAUCA
B14: chr11:134117569:134117570:+_ENSG00000151502_ENST00000281187|hu_hu|motif|central (ssRNA)
RNA: GGGAGUUCUACAGUCCGACGAUCAGAAACAUGUAAACACUGCAGCUGCUUAAUUACAAGUUGCACUGCUUGAUUUAGUACCGGUGCACUCCCAGGUUUGGGGACCUUAAGAGAGGGGGACAGGAGCCUCCCCUCACUUUCACACAACAGAGGAUUGAGCAUCA
B15: chr18:65376317:65376318:+_ENSMUSG00000024589_ENSMUST00000163516|mus_hu|FALSE|FALSE (ssRNA)
RNA: GGGAGUUCUACAGUCCGACGAUCUUUCAUGCCAACAGGAAGCUAACCCUUUUCUAGAAAACGUUCUCCAAGCUCCCGUCCUAAUGCUGUGGCACUUUCUCUGACAUACUGAGAACACUCUGGGGUGGGGGUGUGUGUAUGCAACAACAGAGGAUUGAGCAUCA
B16: 56885736_56885856_9979_3pUTR_ENSMUSG00000055296_ENSMUST00000068792|mouse|control|control (ssRNA)
RNA: GGGAGUUCUACAGUCCGACGAUCAUCUUAUAUUGAUCUAGAUUUGACCACAGAUAAACCUUGUACUGCCUAGUCUUGUGUCAACUUGACACAGCUGGAGUUAUCACAGAGAAAGGAGCUUCAGUUGAGGAAAUGCCUCCAUGACAACAGAGGAUUGAGCAUCA
B17: chr2:35037708:35037709:-_ENSMUSG00000026878_ENSMUST00000028238|mus_hu|FALSE|FALSE (ssRNA)
RNA: GGGAGUUCUACAGUCCGACGAUCCUGUUUUUACAACAGAGUUUUUUCUUUUUUUUUAAUUAAACCCAGUAAGAUGUACAGAAGACAAUGAGGCAGUAAAAAGUACUGCUUCCAACAGACAGAGGUGAAAGGUCAAAUGAGGGGCAACAGAGGAUUGAGCAUCA
B18: chr1:60041781:60041782:+_ENSMUSG00000041040_ENSMUST00000036540|mus_mus|motif|central (ssRNA)
RNA: GGGAGUUCUACAGUCCGACGAUCUUAAGGAGUGAAUCUCAACUUUACAAAUUUAGUAAUGGCAAGUUUACUUUAGUUUCCGGAAAGAAAACCUCAGGAUCUCAGUUCAAUCCCAGACAGAGAAAGCUCUCCAUGGGGCCACUGCAACAGAGGAUUGAGCAUCA
B19: chr11:75578338:75578339:+_ENSMUSG00000020849_ENSMUST00000067664|perfect_dup|motif|central (ssRNA)
RNA: GGGAGUUCUACAGUCCGACGAUCUUAAGAACUUUUGAAAACUGUUUAAAAAAAAAAAAAAAAAACCAACAGGGCAGGAACCGGAAUUCUGAGACCAAAUGUAAAAGUCAGAUUUGGUGGUUCUCAGUGACAAUGGGGAGUUUCCAACAGAGGAUUGAGCAUCA
B20: chr13:99559765:99559766:-_ENSMUSG00000041685_ENSMUST00000040340|mus_mus|motif|central (ssRNA)
RNA: GGGAGUUCUACAGUCCGACGAUCCUGAACUUCCUUUAUUAAUUCCUGUAAUUUUCUAACAAGAUCCAAAUGACAAUUUGCGGAUUUCUCUGUAGAUGUUUUGAAUACAUCCCACAUUGGUGCAAAUGUUCCAAGUUGUGAAUACAACAGAGGAUUGAGCAUCA
B21: chr13:31725248:31725249:-_ENSG00000120694_ENST00000320027|perfect_dup|motif|central (ssRNA)
RNA: GGGAGUUCUACAGUCCGACGAUCUUUGGAUUUUGCAUCCAAUUUGUACUUGGUUUUAAAUUCAGCACAAAAAUGUUCGGCGGGCUUCUCAUCAAAGUUCUUUCCUCCUAAGAAGGGAUCAAAAGCUGUGCCUAGAACCUUCAGCAACAGAGGAUUGAGCAUCA
B22: chr11:75578338:75578339:+_ENSMUSG00000020849_ENSMUST00000067664|perfect_dup|FALSE|FALSE (ssRNA)
RNA: B19 RNA with G82U, G83A

Numbering of substitutions follows the chain as printed. Over roughly 24,000 sequences, “enrichment r” has its median near 0.99; the highest 2% begin near 3.7. Many of the other results were omitted from the sample, so the highest values are more common in it than they were.

The test concerns the target T1, UNK ZnF1-3. As to the kind of experiment: nsRBNS (natural sequence RNA bind-n-seq); RBNS binding buffer (assumed for nsRBNS): 25 mM Tris pH 7.5, 150 mM KCl, 3 mM MgCl2, 0.01% Triton X-100, 500 ug/ml BSA, 20 U/ml SUPERase-In, 4 C; UNK is unkempt and MSI1 is Musashi-1; names of the RNAs are library labels; protein concentration not given here; high values mean tight binding.
For the molecule B1, the binding signal is 0.747 enrichment R. The value for B2 was 1.33 enrichment R. The value for B3 was 1.57 enrichment R; that for B4 was 0.982 enrichment R; that for B5 was 2.34 enrichment R. The value for B6 was 5.91 enrichment R. B7 yielded a binding signal of 9.74 enrichment R. Then B8, with 0.585 enrichment R. Molecule B9 returned a binding signal of 0.394 enrichment R. Then B10, with 5.64 enrichment R. The value for B11 was 8.06 enrichment R; that for B12 was 1.59 enrichment R. The value for B13 was 1.25 enrichment R; that for B14 was 0.758 enrichment R.

Molecule B15 gave a binding signal of 0.949 enrichment R.

As to B16, the binding signal came out at 1.28 enrichment R.

B17: the binding signal is 1.64 enrichment R. Then B18, with 0.919 enrichment R; and B19, with 5.06 enrichment R; and B20, with 0.623 enrichment R. Then B21, with 1.17 enrichment R; and B22, with 4.7 enrichment R.
